This note sets out measurements from PubChem BioAssay AID1626 (SRMLSC, 2009).

One may read the inhibition as the change of the read-out against control, counted positive when it falls.

Screen size: about 220,000 compounds; about 2,000 (0.91%) were called active. Another 2% or so got no clear call; they are omitted. Not all results are given here. Results with a measured potency or affinity are listed apart. A number with no mark means an inactive call. Cut-off read from the data, not from the text of the source: inconclusive = inhibition above about 80% without an active follow-up result; inactive = below that; test concentration not stated here.

This experiment can be described thus: M. tuberculosis H37Rv growth inhibitors, H37Rv strain (AID 1626).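 Note: bacteria incubated seven days before Alamar blue readout; 0% = bacteria only wells and 100% = bacteria with antibiotic wells.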 As to conditions: hits give high values, concentration not given here.
Turning to `Cc1c(C(=O)N2CCCCC2)sc(NC(=O)C2CC2)c1C#N`, the inhibition is -1.68%.
Regarding `Cc1c(C(=O)N2CCCCC2)sc(NC(=O)C(C)C)c1C#N`, the inhibition was -2.5%.
On to `CCCC1=NN(C(=O)Cc2ccc(OC)c(OC)c2)C(O)(C(F)(F)F)C1` (stereo not drawn), for which the inhibition is 7.79%.
As for `COc1ccc(-c2oc3ccccc3c(=O)c2OC(C)=O)cc1`, the figure is 67.5%; as for `O=C(O)COc1c(-c2ccco2)oc2ccccc2c1=O`, -8.35%.
As for `CCC(C)NS(=O)(=O)c1ccc(NC(C)=O)cc1` (stereo not drawn), the figure is -1.33%; as for `CC(C)OCC(O)CS(=O)Cc1ccccc1` (stereo not drawn), -8.07%.
As for `CCC(=O)Nc1ccc2nc(C)n(CC(=O)Nc3ccccc3)c(=O)c2c1`, the figure is -7.72%; as for `COc1ccc(C2c3ccc4ccccc4c3Oc3ncn(Cc4ccco4)c(=N)c32)cc1OC` (stereo not drawn), 8.86%.
With `N=c1c2c(ncn1Cc1ccco1)Oc1ccc3ccccc3c1C2c1ccccc1` (stereo not drawn), the inhibition is 20.9%.
As for `Cc1cnc(C(=O)OCC(=O)Nc2ccc(Oc3ccccc3)cc2)cn1`, the figure is 38%; as for `Cc1ccc2c(c1)c1ncnc(N3CCC4(CC3)OCCO4)c1n2C`, -2.11%.
For `Cc1ccc2c(c1)c1ncnc(N3CCN(c4ccccc4)CC3)c1n2C`, the inhibition was 0.76%.
Consider `Fc1ccc2[nH]c3c(N4CCc5ccccc5C4)ncnc3c2c1`, for which the inhibition is 4.31%.
Take `Brc1ccc2[nH]c3c(N4CCc5ccccc5C4)ncnc3c2c1`: the inhibition is 5.42%.
As for `CCN(CC(=O)NCc1cccs1)C(=O)c1ccc(S(=O)(=O)N(C)C)cc1`, the figure is 2.21%; as for `COc1cccc(NC(=O)CN2CCN(S(=O)(=O)c3ccc(F)cc3)CC2)c1`, -7.83%; as for `O=C1/C(=C\c2ccc(Cl)c(Cl)c2)N2CCC1CC2`, 15.2%.
In the case of `Cc1ccc(NC(=O)CCC(=O)NNC(=O)COc2ccccc2)c(C)c1` it was 2.24%; in that of `CCOC(=O)Nc1ccc(C)cc1C`, 0.47%; in that of `CCOc1ccc(NC(=O)CNc2ccc(C)cc2Cl)cc1`, -1.87%.
In the case of `COc1ccc(Cl)cc1NC(=O)CNc1ccc(F)cc1C` it was 6.38%; in that of `Cc1ccc(NC(=O)CNc2ccc(OC(C)C)cc2)c(C)c1`, 46.8%; in that of `Cc1ccc(NC(=O)C(=O)NCCOc2ccc(Cl)cc2)c(C)c1`, 7.98%.
`CCOc1ccc(OCCC(=O)Nc2ccc(F)cc2C)cc1`: the inhibition is -6.9%.
As for `COc1ccc(NCC(=O)Nc2ccc(Br)cc2F)c(OC)c1`, the figure is 75.1%; as for `C[C@@H]1CC[C@]2(O[C@@H](CCO)C[C@@H](O)[C@@H]2O)O1`, -6.09%; as for `Cc1nc2sc(C(c3cccc(F)c3)N3CCC(C)CC3)c(O)n2n1` (stereo not drawn), -7.23%.
In the case of `O=S(=O)(c1ccc(Cl)c(S(=O)(=O)N2CCCC2)c1)N1CCCC1` it was -11.7%.
Turning to `CC(=O)c1ccc(N2CCN(C(=O)C3(S(=O)(=O)c4ccc(Cl)cc4)CC3)CC2)cc1`, the inhibition was 1.33%.
On to `Cc1cc(N2CCN(C)CC2)nc2ccc(NC(=S)N3CCCCC3)cc12`, for which the inhibition was 30.4%.
In the case of `CN(C(=O)COc1ccc(S(=O)(=O)N2CCOCC2)cc1[N+](=O)[O-])C1CCS(=O)(=O)C1` (stereo not drawn) it was -7.08%; in that of `COc1ccc(NC(=O)c2cccnc2N2CCOCC2)cc1`, 4.7%; in that of `COc1ccccc1NC(=S)N(CCCN1CCOCC1)Cc1cccs1`, -3.58%.
Take `Cc1[nH]c2ccccc2c1C(=O)COC(=O)c1ccc([N+](=O)[O-])s1`: the inhibition was 99.3%.
In the case of `O=C(COC(=O)c1ccc([N+](=O)[O-])s1)NCc1ccccc1` it was 17.7%; in that of `CCc1cccc2c(C(=O)COC(=O)c3ccc(O)cc3)c[nH]c12`, 2.75%; in that of `CCc1cccc2c(C(=O)COC(=O)c3ccccc3)c[nH]c12`, 7.6%.
On to `CCN(C(=O)CCCC(=O)N(CC)c1ccccc1)c1ccccc1`, for which the inhibition is -1.06%.
As for `Cc1cc(C)nc(SCC(=O)Nc2ccc(S(=O)(=O)Nc3onc(C)c3C)cc2)n1`, the figure is -9.62%.
As for `CC(C)(C)CN1CCNC(=O)C1CC(=O)N1CCN(c2ccccc2)CC1` (stereo not drawn), the figure is -2.51%; as for `O=C(NCc1cccc(C(F)(F)F)c1)c1cc(Cl)ccc1Cl`, 15%.
As to `CC1=Nc2ccccc2/C1=C\c1nc(-c2ccccc2)oc1O`, the inhibition was 3.61%.
As for `CC1=Nc2ccccc2/C1=C\c1nc(-c2ccc(F)cc2)oc1O`, the figure is 54.8%; as for `CC(C)c1ccc(CNC(=O)CCc2ccccc2)cc1`, 6.15%; as for `O=C(O)CSCC(=O)NCc1ccccc1`, -2.1%.
In the case of `O=C(CSCc1ccc(C(=O)O)cc1)Nc1ccc2ccccc2c1` it was 35.7%; in that of `CC(C)(C)CC(C)(C)NC(=O)CSCC(=O)Nc1ccc2ccccc2c1`, -8.35%; in that of `CCN(CC)C(=N)/C(C#N)=N/Nc1ccccc1`, -13.5%.
As for `Cn1cccc1C(=O)NC(=O)COC(=O)CNC(=O)c1ccc(Cl)cc1Cl`, the figure is -13%.
As to `O=C(Cn1nc(C(F)(F)F)c2c1CCCC2)Nc1ccc2c(c1)OCO2`, the inhibition is -0.66%.
Consider `CCOc1ccc(C2=NNC(c3cccnc3)=Nc3ccc(OC)cc32)cc1`, for which the inhibition is 1.63%.
As for `N#CCCn1c(C(C#N)(CCC#N)CCC#N)nc2ccccc21`, the figure is -2.99%.
In the case of `COc1ccc(C(=O)ON=C2C=C(C)C(=O)C(C)=C2)cc1` it was -2.82%.
As for `COc1ccc(S(=O)(=O)N=C2C=C(C)C(=O)C(C)=C2)cc1`, the figure is -5.5%.
With `COc1cc(C(C(=O)NC(C)(C)C)N(Cc2ccc3c(c2)OCO3)C(=O)c2cnccn2)cc(OC)c1OC` (stereo not drawn), the inhibition was -6.38%.
As for `CCOC(=O)C[C@H]1c2ccccc2S(=O)(=O)N1c1cccc(OC)c1`, the figure is -8.13%; as for `CC(=O)Nc1sc2c(c1CN1CCN(C)CC1)CCCC2`, -1.53%; as for `CC(=O)Nc1sc2c(c1CN1CCCC1)CCCC2`, -3.09%.
In the case of `COc1cccc(C(=O)Nc2ccc(NC(C)=O)cc2)c1` it was -16.8%; in that of `CC1CCCN(C(=O)Cn2cnc3c2c(=O)n(C)c(=O)n3C)C1` (stereo not drawn), 10.5%.
As for `Cc1cc(C(=O)OCC(=O)N2c3ccccc3CC2C)c(C)o1` (stereo not drawn), the figure is 7.82%; as for `O=C(OCC(=O)N1CCc2ccccc21)c1cccnc1`, -5.16%.
Consider `CC1Cc2ccccc2N1C(=O)COC(=O)c1cccnc1Cl` (stereo not drawn), for which the inhibition was 3.35%.
As for `CC1Cc2ccccc2N1C(=O)COC(=O)c1ccc(O)cc1` (stereo not drawn), the figure is 2.09%; as for `O=C(OCC(=O)N1CCCc2ccccc21)c1ccc(Cl)nc1`, 60.1%.
In the case of `CC1Cc2ccccc2N1C(=O)COC(=O)CNC(=O)c1ccc(Br)o1` (stereo not drawn) it was -10.5%; in that of `NC(=O)CC[C@@H]1NC(=O)[C@@H]2CCCN2C(=O)c2cc([N+](=O)[O-])cc(I)c2NCCCC[C@@H](C(=O)NC(CC(=O)O)C(N)=O)NC1=O` (stereo partly drawn), 0.47%.
On to `Cc1ccc(NC(=O)CSc2nnc(-c3n[nH]c4ccccc34)n2-c2ccccc2)c(C)c1`, for which the inhibition is 14.9%.
Regarding `COc1ccc(Cl)cc1Nc1nc(C)cc(C)c1C(N)=O`, the inhibition was -2.67%.
In the case of `Cc1cc2c(sc3ccccc32)c(C)n1` it was 5.03%; in that of `CN1C(=O)C(=Cc2ccc(N3CCOCC3)o2)C(=O)N(C)C1=O`, 5.8%; in that of `O=Cc1ccc(N2CCCC2)o1`, 46.4%.
As for `O=C(Nc1cccc2ncccc12)C12CC3CC(CC(C3)C1)C2`, the figure is -10%; as for `Cc1ccccc1OCc1nnc(SCC(=O)NCc2ccccc2)n1C`, 2.63%; as for `Cc1ccccc1C(=O)NC1CCN(CC(=O)NCc2cccs2)CC1`, 2.61%.
As for `Cc1ccc(N/C=C/C(=O)c2sc(-c3ccccc3)nc2C)cc1`, the figure is 3.94%.
Consider `COc1ccc(/C=C/C(=O)c2sc(-c3ccccc3)nc2C)cc1`, for which the inhibition is 6.03%.
For the compound `COc1cc(S(=O)(=O)N2CCCCC2)ccc1NC(=O)Cc1ccccc1`, the inhibition was -1.81%.
Take `Cc1ccc(CNC(=O)COC(=O)c2cnc(C)cn2)cc1`: the inhibition is 0.26%.
In the case of `COC1=C(Nc2ccc(OC)cc2)C(=O)c2ccccc2C1=O` it was 8.34%; in that of `COC1=C(Nc2ccccc2)C(=O)c2ccccc2C1=O`, 13.5%.
In the case of `COc1cccc(-c2nc(-c3ccc(C(=O)O)cc3)no2)c1` it was -12.7%; in that of `O=[N+]([O-])c1cc(CN2CCN(c3ccccc3)CC2)c(O)c2ncccc12`, 77.9%; in that of `O=[N+]([O-])c1cc(CN2CCCC2)c2cccnc2c1O`, -5.59%.
`COc1ccc(NC(=O)C2C3CCC(C3)C2C(=O)O)cc1OC` (stereo not drawn): the inhibition was 6.44%.
In the case of `COCCC(=O)Nc1ccc2c(c1)CN(C(=O)CCSC)CC2` it was 3.42%; in that of `CCn1c(CNc2ccccc2Cl)nnc1SCC(=O)NCc1ccccc1`, -4.41%; in that of `CCn1c(CNc2ccc(OC)cc2)nnc1SCC(=O)Nc1ccc(F)cc1`, -10.9%.
As for `CCn1c(CNc2ccc(F)cc2)nnc1SCC(=O)Nc1ccc(OC)cc1`, the figure is 2.51%; as for `CCn1c(CNc2ccccc2Cl)nnc1SCCN1CCCCC1`, -2.66%; as for `Cc1ccc(NC(=O)CSc2nnc(Cc3ccccc3)o2)cc1`, 22.6%.
For the compound `O=C(CSc1nnc(Cc2ccccc2)o1)Nc1ccccc1`, the inhibition was -4.88%.
In the case of `COCCN(C(=O)c1ccco1)C(C(=O)NC1CCCC1)c1cccs1` (stereo not drawn) it was 0.07%; in that of `CC(OC(=O)c1snc(C(=O)NC2CCCCC2)c1N)C(=O)NC1CCCCC1` (stereo not drawn), 2.49%; in that of `CC(OC(=O)c1snc(C(=O)NC2CCCCC2)c1N)C(=O)NC(C)(C)C` (stereo not drawn), 39%.
As for `CCOC(=O)c1sc(C)c(C(=O)NC2CCCCC2)c1N`, the figure is 4.33%.
`CCOC(=O)c1snc(C(=O)NC2CCCCC2)c1N`: the inhibition was 5.5%.
